Test results taken from PubChem BioAssay (EPA / NIEHS).
Calls of active or inactive are those of the source. How the source made its calls: active means hit-call score of the fitted dose curve at least 0.9, where 1 is the maximum; inactive means score below 0.9.

Assay: APR_HepG2_P-H2AX_1hr: Apredica 1-hour HepG2 Assay for H2AX Phosphorylation (AID 2282673)
Settings: high-content imaging, actives raise or lower the signal
Method: APR_HepG2_1hr is a cell-based, multiplexed-readout assay that uses HepG2, a human liver cell line, with measurements taken at 1 hour after chemical dosing in a 384-well plate.APR_HepG2_P-H2AX_1hr is one of 10 assay component(s) measured or calculated from the APR_HepG2_1hr assay. It is designed to make measurements of dna content, a form of viability reporter, as detected with fluorescence intensity signals by HCS Fluorescent Imaging technology.Data from the assay component APR_HepG2_P-H2AX_1hr was analyzed into 1 assay endpoint. This assay endpoint, APR_HepG2_P-H2AX_1hr, was analyzed with bidirectional fitting relative to DMSO as the negative control and baseline of activity. Using a type of viability reporter, measures of protein for gain or loss-of-signal activity can be used to understand the signaling at the pathway-level as they relate to the gene . Furthermore, this assay endpoint can be referred to as a primary readout, because this assay has produced multiple assay endpoints where this one serves a signaling function. To generalize the intended target to other relatable targets, this assay endpoint is annotated to the dna binding intended target family, where the subfamily is cellular response to DNA damage stimulus.
Cells were treated with dimethyl sulfoxide (DMSO) as a solvent control at a final concentration of 0.5% v/v or with compounds in DMSO with a resulting final DMSO concentration of 0.5% v/v. Compound treatment was done at concentrations of 0.39, 0.78, 1.56, 3.12, 6.24, 12.5, 25, 50, 100, and 200 uM in duplicate on each plate. Cells were treated with compounds for 1, 24, or 72 hr. Carbonyl […] m-chloro-phenylhydrazone (CCCP) and taxol were used as positive controls for mitochondrial function and cytoskeletal stability, respectively; DMSO served as the negative control for this experiment. Cells were fixed by the direct addition of 50 uL formaldehyde in Hank's Balanced Salt Solution (HBSS) to a final concentration of 3.7%. After incubation in the fixation medium for 30 min at room temperature (293-298 K), cells were rinsed twice with HBSS and treated with cell permeabilization buffer (16 uL of 0.5% Triton X-100) for 10 min at room temperature (293-298 K) before labeling. For mitochondrial membrane potential and mitochondrial measurements, pre-fixed cells were incubated with 50 uL of MitoTracker Red CMXRos (Invitrogen) at a concentration of 250 nM for 30 min before fixation. In the remaining cases, post-fixed cells were labeled by incubation with a multiplexed mixture of primary antibodies in HBSS for 60 min at room temperature (293-298 K) to detect immunoreactivity of c-Jun (1:500), phospho-histone H3 (1:100), phospho-histone H2A.x (1:200), p53 (1:400), alpha-tubulin (1:200) and Hoechst 33342 (2 ug/mL). Cells were labeled for multiplexed imaging on two separate plates: a) Hoechst 33342, MitoTracker Red, phospho-histone H3, and alpha-tubulin, and b) Hoechst 33342, phospho-histone H2A.x, and c-Jun. A final rinse with HBSS (50 uL) was performed before analysis. The primary and secondary antibodies for the proteins were phospho-histone H3 (rabbit anti-phospho-histone H3 and FITC-donkey anti-rabbit IgG), phospho-histone H2A.x (mouse anti-phospho-histone H2A.x and FITC-donkey anti-mouse IgG), c-Jun (rabbit anti-phospho-c-Jun and Cy3-donkey anti-rabbit IgG), p53 (sheep anti-p53 and Cy5-donkey anti-sheep IgG), alpha-tubulin (mouse anti-alpha-tubulin and Cy5-donkey anti-mouse IgG). These antibodies are available as the CellCiphr HepG2 assay kit (Millipore).Digital images of each well were captured using a Cellomics ArrayScan VTI (Thermo Scientific Cellomics) (0.8 NA objective, 0.63x optical coupler, and XF-93 filter set) at 20x magnification. The images were acquired using the autofocus feature of the ArrayScan instrument, which entails the following steps. First, the camera focuses on channel 1 (Hoechst 33342), where nuclei are identified. Second, a Z offset of 1 um is used for capturing mitochondria (MitoTracker Red). […]

SMILES	outcome
CNC(=S)S	inactive
COc1nc(C)nc(NC(=O)NS(=O)(=O)c2ccccc2Cl)n1	inactive
C#CCOS(=O)OC1CCCCC1Oc1ccc(C(C)(C)C)cc1 (stereo not given)	inactive
CCON=C(CC)C1=C(O)CC(c2c(C)cc(C)cc2C)CC1=O (stereo not given)	inactive
CCOC(=O)CC(SP(=S)(OC)OC)C(=O)OCC (stereo not given)	inactive
CC(C)(C)c1ccc(CSc2cnn(C(C)(C)C)c(=O)c2Cl)cc1	inactive
CCNc1nc(Cl)nc(NCC)n1	inactive
O=C(O)COc1nc(Cl)c(Cl)cc1Cl	inactive
CO/C=C(/C(=O)OC)c1ccccc1Oc1cc(Oc2ccccc2C#N)ncn1	inactive
N#Cc1cc(Br)c(O)c(Br)c1	inactive
Fc1ccc(Oc2ccnc3cc(Cl)cc(Cl)c23)cc1	inactive
CNC(=O)ON=CC(C)(C)SC	inactive
COc1nc(C)nc(NC(=O)NS(=O)(=O)c2ccccc2CCC(F)(F)F)n1	inactive
CON(C)C(=O)Nc1ccc(Cl)c(Cl)c1	inactive
Cc1c(F)c(F)c(COC(=O)C2C(/C=C(\Cl)C(F)(F)F)C2(C)C)c(F)c1F (stereo not given)	inactive
CCCCNC(=O)OCC#CI	inactive
N#Cc1nn(-c2c(Cl)cc(C(F)(F)F)cc2Cl)c(N)c1S(=O)C(F)(F)F (stereo not given)	inactive
COC(=O)N(OC)c1ccccc1COc1ccn(-c2ccc(Cl)cc2)n1	inactive
CCCCC(CC)COC(=O)c1ccccc1C(=O)OCC(CC)CCCC (stereo not given)	inactive
COc1cnc(OC)n2nc(NS(=O)(=O)c3c(OCC(F)F)cccc3C(F)(F)F)nc12	inactive

SMILES	outcome
CS/C(C)=N/OC(=O)N(C)SN(C)C(=O)O/N=C(\C)SC	inactive
COC(=O)c1ccccc1C(=O)OC	inactive
CCCCOC(=O)c1ccccc1C(=O)OCCCC	inactive
O=C(Nc1ccccc1)Nc1ccnc(Cl)c1	inactive
COc1ccc(C(c2ccc(OC)cc2)C(Cl)(Cl)Cl)cc1	inactive
CC1=C(C(=O)Nc2ccccc2)SCCO1	inactive
CC(C)C1(C)N=C(c2nc3ccccc3cc2C(=O)O)NC1=O (stereo not given)	inactive
CCOP(=S)(OCC)SCn1c(=O)oc2cc(Cl)ccc21	inactive
CCOc1cc(Oc2ccc(C(F)(F)F)cc2Cl)ccc1[N+](=O)[O-]	inactive
COC(=O)C(C)Oc1ccc(Oc2ccc(Cl)cc2Cl)cc1 (stereo not given)	inactive
COP(=S)(OC)Oc1nc(Cl)c(Cl)cc1Cl	inactive
O=C(O)c1nc(Cl)ccc1Cl	inactive
Oc1ccccc1-c1ccccc1	inactive
COC(=O)C=C(C)OP(=O)(OC)OC	inactive
COc1nc(NC(C)C)nc(NC(C)C)n1	inactive
Cc1ccc(-c2c(Cl)nc(C#N)n2S(=O)(=O)N(C)C)cc1	inactive
C=CC1(C)OC(=O)N(c2cc(Cl)cc(Cl)c2)C1=O (stereo not given)	inactive
CCCCNC(=O)n1c(NC(=O)OC)nc2ccccc21	inactive
CN(C)C(=S)SSC(=S)N(C)C	inactive
CCc1nn(C)c(C(=O)NCc2ccc(C(C)(C)C)cc2)c1Cl	inactive
